Experimental data published in PubChem BioAssay (Tox21).
Records with an inconclusive call do not appear. A call without a number means that no potency is given here. A number with no mark means an inactive call. Activity calls are given as the source filed them. Calls follow the shape of the dose curve; as a rule, active = well fitted cell-killing curve with a large enough effect in the repeat runs; inconclusive = weak or mixed curves, or effect the other way; inactive = flat fitted curve, though single readings scatter.

Assay: qHTS RealTime-Glo MT Cell Viability Assay in HepG2 cells - 0 hour (AID 1224889); also: nearly all actives have a fitted effect of over 50% in size
Conditions: RealTime-Glo luminescence; series mostly up to 76.8 µM
Text: U.S. Tox21 Program National Center for Advancing Translational Sciences [NCATS] NIH Chemical Genomics Center [NCGC] U.S. Environmental Protection Agency [EPA] National Institutes of Environmental Health Sciences [NIEHS] National Toxicology Program [NTP] U.S. Food and Drug Administration [FDA] Tox21 Assay Overview: Measure of cell viability is critical in the cell-base assay. Analysis of cell viability is necessary for the characterization of cell responses to cytotoxic drugs and environmental stress. A RealTime-Glo MT Cell Viability Assay to monitor cell viability in real time of continues cell culture during 40 hours of compound treatment was used to screen Tox21 10K library compounds in HepG2 cells. The RealTime-Glo MT Cell Viability Assay is a nonlytic, homogeneous, bioluminescent method to measure cell viability in real time using a simple, plate-based method. The assay involves adding NanoLuc luciferase and a cell-permeant prosubstrate to cells in culture. Viable cells reduce the proprietary prosubstrate to generate a substrate for NanoLuc luciferase. This substrate diffuses from cells into the surrounding culture medium, where it is rapidly used by the NanoLuc Enzyme to produce a luminescent signal. The signal correlates with the number of viable cells, making the assay well suited for cytotoxicity studies.
Tox21 Assay Protocol Summary: The mixture of HepG2 cell suspension and reagents were dispensed at 600cells/6 ul/well in 1536-well tissue culture treated black solid bottom plates using a Multidrop dispenser. After the assay plates were incubated at a 37 C/5% CO2 incubator for 5 hours, 23 nL of compounds dissolved in DMSO, positive and negative controls was transferred to the assay plate by a pintool work station. The plates were incubated at 37 C for 40 hours. The luminescence intensity were measured at 0h, 8h, 16h, 24h, 32h and 40h time points using ViewLux plate reader during compound treatment.

SMILES	Potency	activity change, negative = cytotoxicity
C1CCC2(CCCCO2)OC1	inactive	–
CC(=O)N[C@H]1[C@H]([C@H](O)[C@H](O)CO)OC(C(=O)O)=C[C@@H]1N=C(N)N	inactive	–
O=C(c1ccccc1)C1(O)CCCCC1	inactive	–
C=C[Si](OC(C)=O)(OC(C)=O)OC(C)=O	inactive	–
CO[C@@]1(NC(=O)CSC[C@@H](N)C(=O)O)C(=O)N2C(C(=O)O)=C(CSc3nnnn3C)CS[C@@H]21	inactive	–
CCC(C)(CCCC(C)C)OC(C)=O (stereo not given)	inactive	–
CCOc1ccc2nc(S(N)(=O)=O)sc2c1	inactive	–
CC(C)NNC(=O)c1ccncc1	inactive	–
Nc1c2c(nc3c1CCC3)CCCC2	inactive	–
c1ccc(Cc2ccccc2)cc1	inactive	–
CCC(=O)OCc1ccccc1	inactive	–
Cc1ccnc(NS(=O)(=O)c2ccc(N)cc2)n1	inactive	–
CC[N+](C)(CC)CCOC(=O)C1c2ccccc2Oc2ccccc21	inactive	–
CCCCN1C=CN(C)C1	–	0.175% [at 15.8 µM]
Clc1cc(Cl)cc(Cl)c1	inactive	–
CN1CCN(c2cc3c(nn2)Oc2ccccc2N3C)CC1	–	-7.1% [at 15.8 µM]
CC(C)(C)C(=O)c1ccccc1	inactive	–
CCC1C(=O)OCC1Cc1cncn1C (stereo not given)	inactive	–
CC1=CC(=O)[C@H]2C[C@@H]1C2(C)C	inactive	–
CCCc1ncc(C[n+]2ccccc2C)c(N)n1	inactive	–

SMILES	Potency	activity change, negative = cytotoxicity
CC(C)(CCC(=O)O)C(=O)O	inactive	–
CCCC(C)C(=O)OCC (stereo not given)	inactive	–
CNCC(O)c1ccc(O)c(O)c1 (stereo not given)	inactive	–
Nc1ccccn1	inactive	–
CC(=O)C1CCCCC1=O (stereo not given)	inactive	–
CCC(C)(CN(C)C)OC(=O)c1ccccc1 (stereo not given)	inactive	–
CC1=NS(=O)(=O)c2cc(Cl)ccc2N1	inactive	–
C[C@H]1[C@H](NC(=O)/C(=N/OC(C)(C)C(=O)O)c2csc(N)n2)C(=O)N1S(=O)(=O)O (stereo in doubt)	inactive	–
CC(=O)c1ccc2ccccc2c1	inactive	–
O=S(=O)(O)c1cccc2ccccc12	inactive	–
CC1=CCC(O)(C(C)C)CC1 (stereo not given)	inactive	–
NC(=O)NC1N=C([O][Al])NC1=O (stereo not given)	inactive	–
NC(=O)N[C@@H](CCC(=O)O)C(=O)O	inactive	–
O=C(O)Cc1csc(-c2ccc(Cl)cc2)n1	inactive	–
COc1ccc2cc1Oc1cc3c(cc1OC)CC[N+](C)(C)[C@H]3Cc1ccc(cc1)Oc1c(OC)c(OC)cc3c1[C@@H](C2)[N+](C)(C)CC3	inactive	–
[K+]	inactive	–
N[C@H](C(=O)O)[C@@H](O)c1ccc(O)c(O)c1	inactive	–
CO/N=C(\C(=O)N[C@@H]1C(=O)N2C(C(=O)O)=C(CSc3nc(=O)c(O)nn3C)CS[C@H]12)c1csc(N)n1	inactive	–
C=COC(=O)C(C)(CC)CCC(C)C (stereo not given)	inactive	–
Cc1ccc(C(=O)Nc2ccc(S(=O)(=O)O)c3cc(S(=O)(=O)O)cc(S(=O)(=O)O)c23)cc1NC(=O)c1cccc(NC(=O)Nc2cccc(C(=O)Nc3cc(C(=O)Nc4ccc(S(=O)(=O)O)c5cc(S(=O)(=O)O)cc(S(=O)(=O)O)c45)ccc3C)c2)c1	inactive	–
